Test results taken from PubChem BioAssay.
Values without a mark were called inactive. For part of these data: Measured potencies and affinities stand elsewhere. The source made the active and inactive calls. Unless noted, the rule behind the calls is not given here.

Tests used:
[1] = antimalarial activity against Dd2 strain (AID 2302;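 active = growth inhibition above 50% at the single 2 µM test dose, taken to imply half-maximal potency below 2 µM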;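 note: 0% = DMSO untreated growth and 100% = chloroquine plus artemisinin killed control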); conditions: P. falciparum Dd2 in RBCs, LDH growth readout, 72 h; at 2 µM; hits give high values
[2] = human hepatoma cell viability loss – ATP luminescence, cytotoxicity control for P. falciparum antimalarial project, primary screen (AID 2303;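 active = inhibition above 50%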;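 note: 0% = DMSO wells and 100% = digitonin-killed cells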); conditions: HepG2 viability, 24-48 h, at 10 µM, hits give high values
[3] = target: L-lactate dehydrogenase (Plasmodium falciparum (isolate CDC / Honduras)) (UniProt Q27743); assay: PfLDH activity inhibition – cell lysate, 3D7 strain, counter-screen for P. falciparum growth inhibition project (AID 2304);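 note: 0% = vehicle and 100% = reference inhibitor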; conditions: P. falciparum 3D7 crude extract, LDH APAD/NBT absorbance; at 2 µM; hits give high values
[4] = inhibition of 3D7 malaria parasite growth – strain 3D7 (AID 2306);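 note: 0% = DMSO wells and 100% = chloroquine plus artemisinin control wells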; conditions: P. falciparum 3D7 erythrocytic growth, LDH absorbance, 72 h; at 2 µM; hits give high values
[5] = target: Calcium-dependent protein kinase 1 (Plasmodium falciparum (isolate 3D7)) (UniProt P62344); assay: PfCDPK1 kinase inhibitors, biochemical, TCAMS library (AID 1159585; cut-off not given, nearly all actives have IC50 up to about 0.98 µM;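 note: inhibitors leave more ATP so luminescence rises with inhibition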); conditions: recombinant PfCDPK1, Kinase-Glo ATP depletion luminescence
[6] = target: Plasmodium falciparum protein kinase 6 (PK6, PF3D7_1337100) (UniProt Q8IDW1); assay: PfPK6 kinase inhibitors, biochemical, TCAMS library (AID 1159586); conditions: recombinant PfPK6, Kinase-Glo ATP depletion luminescence
[7] = target: Protein kinase 7 (PK7), Plasmodium falciparum 3D7 (PF3D7_0213400) (UniProt Q7YTF7); assay: inhibition of Plasmodium PK7 catalytic activity – biochemical, TCAMS antimalarial set, Kinase-Glo luminescence (AID 1159587); conditions: recombinant PfPK7, Kinase-Glo ATP depletion luminescence
[8] = target: Calcium-dependent protein kinase 4 (Plasmodium falciparum (isolate 3D7)) (UniProt Q8IBS5); assay: PfCDPK4 kinase inhibitors, biochemical, TCAMS library (AID 1159588; cut-off not given, nearly all actives have IC50 up to about 0.91 µM); conditions: recombinant PfCDPK4, Kinase-Glo ATP depletion luminescence
Chain of Calcium-dependent protein kinase 4 (Plasmodium falciparum (isolate 3D7)) (Q8IBS5 whole entry, looked up): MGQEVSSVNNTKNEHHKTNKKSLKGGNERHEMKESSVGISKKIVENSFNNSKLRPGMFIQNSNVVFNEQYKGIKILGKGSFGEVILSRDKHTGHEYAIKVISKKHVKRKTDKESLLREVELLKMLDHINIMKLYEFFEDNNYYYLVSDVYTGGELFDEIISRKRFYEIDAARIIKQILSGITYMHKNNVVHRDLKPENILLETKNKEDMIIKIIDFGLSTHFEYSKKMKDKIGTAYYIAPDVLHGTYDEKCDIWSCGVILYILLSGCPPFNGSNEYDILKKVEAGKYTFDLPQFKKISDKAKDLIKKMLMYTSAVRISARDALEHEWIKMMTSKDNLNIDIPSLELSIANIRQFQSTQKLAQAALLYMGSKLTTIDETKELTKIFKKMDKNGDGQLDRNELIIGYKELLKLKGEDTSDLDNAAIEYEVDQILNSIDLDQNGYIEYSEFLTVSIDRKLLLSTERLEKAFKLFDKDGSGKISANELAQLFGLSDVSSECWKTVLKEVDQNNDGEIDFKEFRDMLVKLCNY

Chain of Protein kinase 7 (PK7), Plasmodium falciparum 3D7 (PF3D7_0213400) (Q7YTF7 1-343): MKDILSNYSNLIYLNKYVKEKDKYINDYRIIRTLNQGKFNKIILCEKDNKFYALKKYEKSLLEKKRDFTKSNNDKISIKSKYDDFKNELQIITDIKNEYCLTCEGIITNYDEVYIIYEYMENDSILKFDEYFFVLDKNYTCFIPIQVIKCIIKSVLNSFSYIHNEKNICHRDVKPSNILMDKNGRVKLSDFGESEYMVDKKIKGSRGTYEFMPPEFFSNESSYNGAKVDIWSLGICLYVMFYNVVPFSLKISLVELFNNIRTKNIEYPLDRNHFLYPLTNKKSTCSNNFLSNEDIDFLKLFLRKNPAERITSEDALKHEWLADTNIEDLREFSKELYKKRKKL
Chain of Calcium-dependent protein kinase 1 (Plasmodium falciparum (isolate 3D7)) (P62344 whole entry, looked up): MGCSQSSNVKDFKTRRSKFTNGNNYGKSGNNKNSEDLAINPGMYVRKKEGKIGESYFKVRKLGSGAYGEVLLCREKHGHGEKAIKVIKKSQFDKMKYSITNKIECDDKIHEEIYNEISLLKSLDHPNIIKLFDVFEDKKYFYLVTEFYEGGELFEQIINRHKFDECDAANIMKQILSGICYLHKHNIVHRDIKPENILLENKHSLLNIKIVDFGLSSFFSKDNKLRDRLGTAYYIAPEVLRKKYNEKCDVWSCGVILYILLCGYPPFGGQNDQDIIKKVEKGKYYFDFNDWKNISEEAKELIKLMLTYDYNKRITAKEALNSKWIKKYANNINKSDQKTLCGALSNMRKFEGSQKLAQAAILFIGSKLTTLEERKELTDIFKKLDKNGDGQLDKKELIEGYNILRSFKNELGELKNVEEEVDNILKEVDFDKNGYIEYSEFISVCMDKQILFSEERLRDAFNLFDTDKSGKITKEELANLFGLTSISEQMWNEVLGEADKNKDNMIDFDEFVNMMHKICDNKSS
Chain of L-lactate dehydrogenase (Plasmodium falciparum (isolate CDC / Honduras)) (Q27743 whole entry, looked up): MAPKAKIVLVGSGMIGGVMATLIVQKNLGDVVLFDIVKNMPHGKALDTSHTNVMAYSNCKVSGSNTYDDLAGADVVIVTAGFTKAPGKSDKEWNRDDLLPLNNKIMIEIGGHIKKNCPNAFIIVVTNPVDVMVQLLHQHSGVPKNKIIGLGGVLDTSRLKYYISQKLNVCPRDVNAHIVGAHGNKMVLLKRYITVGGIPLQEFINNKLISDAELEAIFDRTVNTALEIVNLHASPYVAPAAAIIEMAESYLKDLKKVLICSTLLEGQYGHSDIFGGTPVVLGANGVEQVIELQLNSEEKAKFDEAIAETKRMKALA
Chain of Plasmodium falciparum protein kinase 6 (PK6, PF3D7_1337100) (Q8IDW1 1-305): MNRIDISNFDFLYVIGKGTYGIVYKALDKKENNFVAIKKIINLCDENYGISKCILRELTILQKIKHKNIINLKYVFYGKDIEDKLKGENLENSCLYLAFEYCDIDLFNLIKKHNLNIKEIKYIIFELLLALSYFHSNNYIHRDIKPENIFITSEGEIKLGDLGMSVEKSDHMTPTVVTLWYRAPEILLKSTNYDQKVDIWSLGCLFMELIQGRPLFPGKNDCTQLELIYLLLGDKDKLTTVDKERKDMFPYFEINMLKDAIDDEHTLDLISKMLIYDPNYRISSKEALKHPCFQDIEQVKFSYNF

## O=c1cc(NCCCNCc2cccc(OC(F)(F)C(F)F)c2)[nH]c2ccccc12
[1]
  growth inhibition: 7%
[2]
  inhibition: 6%
[3]
  inhibition: -5%
[4]
  growth inhibition: 81% (active)
[5]
  outcome: inactive
[6]
  outcome: inactive
[7]
  outcome: inactive
[8]
  outcome: inactive

## COc1ccc2nccc([C@@H](O)CN3CCC(NC(=O)C(c4ccsc4)N4CCN(c5ccccc5)CC4)CC3)c2c1 (stereo partly drawn)
[1]
  growth inhibition: 17%
[2]
  inhibition: 24%
[3]
  inhibition: -8%
[4]
  growth inhibition: 95% (active)
[5]
  outcome: inactive
[6]
  outcome: inactive
[7]
  outcome: inactive
[8]
  outcome: inactive

## Cc1ccc(Nc2ccnc3ccc(C(F)(F)F)cc23)cc1O
[1]
  growth inhibition: 69% (active)
[2]
  inhibition: 23%
[3]
  inhibition: -6%
[4]
  growth inhibition: 102% (active)
[5]
  outcome: inactive
[6]
  outcome: inactive
[7]
  outcome: inactive
[8]
  outcome: inactive

## COc1ccc(NC(=O)[C@H](CC(C)C)Nc2ccnc(Nc3ccccc3)n2)cc1
[1]
  growth inhibition: 32%
[2]
  inhibition: -7%
[3]
  inhibition: 3%
[4]
  growth inhibition: 92% (active)
[5]
  outcome: inactive
[6]
  outcome: inactive
[7]
  outcome: inactive
[8]
  outcome: inactive

## COc1ccc(C(=O)O)cc1OCc1ccccc1
[1]
  growth inhibition: -3%
[2]
  inhibition: -3%
[3]
  inhibition: 3%
[4]
  growth inhibition: 99% (active)
[5]
  outcome: inactive
[6]
  outcome: inactive
[7]
  outcome: inactive
[8]
  outcome: inactive

## N#Cc1ccc(NC(=NCc2cccnc2)Nc2ccc(-c3ccccc3)cc2)c(O)c1
[1]
  growth inhibition: 46%
[2]
  inhibition: 2%
[3]
  inhibition: -3%
[4]
  growth inhibition: 101% (active)
[5]
  outcome: inactive
[6]
  outcome: inactive
[7]
  outcome: inactive
[8]
  outcome: inactive

## CCc1cc(C(=O)c2cccc(C)c2)c(NC(=O)CN2CCN(C(=O)c3ccco3)CC2)s1
[1]
  growth inhibition: 85% (active)
[2]
  inhibition: -13%
[3]
  inhibition: -5%
[4]
  growth inhibition: 91% (active)
[5]
  outcome: inactive
[6]
  outcome: inactive
[7]
  outcome: inactive
[8]
  outcome: inactive

## COc1ccccc1CCNc1ncnc2c1[nH]c1ccc(F)cc12
[1]
  growth inhibition: 68% (active)
[2]
  inhibition: 49%
[3]
  inhibition: 0%
[4]
  growth inhibition: 95% (active)
[5]
  outcome: inactive
[6]
  outcome: inactive
[7]
  outcome: inactive
[8]
  outcome: inactive

## OCC1CCN(Cc2ccc(-c3ccc(-c4nc5ccc(C(F)(F)F)cc5[nH]4)cc3)cc2)CC1
[1]
  growth inhibition: 91% (active)
[2]
  inhibition: 17%
[3]
  inhibition: -2%
[4]
  growth inhibition: 100% (active)
[5]
  outcome: inactive
[6]
  outcome: inactive
[7]
  outcome: inactive
[8]
  outcome: inactive

## COc1ccc2nc(-c3cccc(C)n3)nc(Nc3ccncc3)c2c1
[1]
  growth inhibition: 42%
[2]
  inhibition: -1%
[3]
  inhibition: -3%
[4]
  growth inhibition: 101% (active)
[5]
  outcome: inactive
[6]
  outcome: inactive
[7]
  outcome: inactive
[8]
  outcome: inactive

## COc1c(C2CCN(CCCCNC(=O)c3ccc(-c4ccc(Cl)cc4)cc3)CC2)ccc2c1C(C)(C)CCC2(C)C
[1]
  growth inhibition: 42%
[2]
  inhibition: 94% (active)
[3]
  inhibition: 1%
[4]
  growth inhibition: 95% (active)
[5]
  outcome: inactive
[6]
  outcome: inactive
[7]
  outcome: inactive
[8]
  outcome: inactive

## Fc1ccc2nc(-c3ccc(-c4ccc(CNCc5ccccc5)cc4)cc3)[nH]c2c1
[1]
  growth inhibition: 94% (active)
[2]
  inhibition: 35%
[3]
  inhibition: -4%
[4]
  growth inhibition: 101% (active)
[5]
  outcome: inactive
[6]
  outcome: inactive
[7]
  outcome: inactive
[8]
  outcome: inactive

## Cc1cc(NN=Cc2ccccc2[N+](=O)[O-])c2cc(F)ccc2n1
[1]
  growth inhibition: 100% (active)
[2]
  inhibition: 18%
[3]
  inhibition: -3%
[4]
  growth inhibition: 102% (active)
[5]
  outcome: inactive
[6]
  outcome: inactive
[7]
  outcome: inactive
[8]
  outcome: inactive

## CNCCNCc1cccc(-c2cccc(-c3nc4c(C)cccc4[nH]3)c2)c1
[1]
  growth inhibition: 9%
[2]
  inhibition: 6%
[3]
  inhibition: 1%
[4]
  growth inhibition: 98% (active)
[5]
  outcome: inactive
[6]
  outcome: inactive
[7]
  outcome: inactive
[8]
  outcome: inactive

## c1ccc(CNCc2cccc(-c3csc(-c4nc5ccccc5[nH]4)c3)c2)cc1
[1]
  growth inhibition: 54% (active)
[2]
  inhibition: 24%
[3]
  inhibition: -3%
[4]
  growth inhibition: 102% (active)
[5]
  outcome: inactive
[6]
  outcome: inactive
[7]
  outcome: inactive
[8]
  outcome: inactive

## CCOc1cc(Cc2cnc(N)nc2N)cc(OCC)c1-n1cccc1
[1]
  growth inhibition: -1%
[2]
  inhibition: -1%
[3]
  inhibition: -2%
[4]
  growth inhibition: 98% (active)
[5]
  outcome: inactive
[6]
  outcome: inactive
[7]
  outcome: inactive
[8]
  outcome: inactive

## CC(C)CC(=O)NC1CCN(Cc2c(-c3cccs3)nc3ccccc3c2C(=O)N[C@@H](C)C2CCCCC2)CC1
[1]
  growth inhibition: 97% (active)
[2]
  inhibition: -3%
[3]
  inhibition: -9%
[4]
  growth inhibition: 96% (active)
[5]
  outcome: inactive
[6]
  outcome: inactive
[7]
  outcome: inactive
[8]
  outcome: inactive

## O=c1c(NCCCN(Cc2ccc(F)cc2)c2ccccn2)c(NCc2ccncc2)c1=O
[1]
  growth inhibition: 95% (active)
[2]
  inhibition: 30%
[3]
  inhibition: 3%
[4]
  growth inhibition: 101% (active)
[5]
  outcome: inactive
[6]
  outcome: inactive
[7]
  outcome: inactive
[8]
  outcome: inactive

## COc1ccc(CNCc2cccc(-c3ccc(-c4nc5ccccc5[nH]4)cc3)c2)cc1
[1]
  growth inhibition: 60% (active)
[2]
  inhibition: 22%
[3]
  inhibition: 2%
[4]
  growth inhibition: 101% (active)
[5]
  outcome: inactive
[6]
  outcome: inactive
[7]
  outcome: inactive
[8]
  outcome: inactive

## CCC(=O)Oc1ccc(NC(=O)c2cccc(OC)c2)cc1
[1]
  growth inhibition: 3%
[2]
  inhibition: 17%
[3]
  inhibition: 6%
[4]
  growth inhibition: 98% (active)
[5]
  outcome: inactive
[6]
  outcome: inactive
[7]
  outcome: inactive
[8]
  outcome: inactive

## Cc1cc(N)c2cc(NC(=O)/C=C/c3ccccc3)ccc2n1
[1]
  growth inhibition: 68% (active)
[2]
  inhibition: 20%
[3]
  inhibition: 0%
[4]
  growth inhibition: 102% (active)
[5]
  outcome: inactive
[6]
  outcome: inactive
[7]
  outcome: inactive
[8]
  outcome: inactive
